# G9a block = inhibitors of human histone lysine methyltransferase G9a; G9a H3K9 monomethylation, AlphaScreen, 2 h; Q96KQ7; Potency, µM (series often up to 102 µM), without a hit: top-dose activity, negative = inhibition, usual class: inhibitors; 350,000 compounds, 8.8% hits; AID 504332; also: potency is read from the fitted curve at half-maximal effect; % is scaled to controls: 0 for no effect and ±100 for the full control effect; nearly all actives have a fitted effect of over 75% in size
#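 Using a bead-based AlphaScreen, monomethylated H3K9 product from 2 h room-temperature reactions (G9a 20 nM, peptide 500 nM, SAM 20 uM) was detected with 0.5 ug/mL rabbit anti-H3K9me1 antibody.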
# HP1b chromo inh = inhibitors of HP1-beta chromodomain binding to methylated histone tails | Potency, µM (titrated, usually from 114 µM), inactives show at the top dose activity change, negative = inhibition, usual class: inhibitors | P83916 | AlphaScreen HP1-beta / biotin-H3K9me3 peptide binding | 390,000 compounds, 0.56% hits; also: potency is read from the fitted curve at half-maximal effect; nearly all actives have a fitted effect of over 70% in size
#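 AlphaScreen: HP1-beta (50 nM) preformed 30 min with biotin-H3(1-18)K9me3 peptide (50 nM) in PBS pH 7.4, 0.01% Tween-20. Compound added for 30 min at RT, then streptavidin donor/nickel chelate acceptor beads (10 ug/mL) for 30 min.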
# BAZ2B inh = BAZ2B (human) inhibition. AlphaScreen BAZ2B-H3K14Ac peptide displacement. Potency, µM (doses to about 114 µM), without a hit: at the highest dose activity change, negative = inhibition, usual class: inhibitors. Q9UIF8. 360,000 compounds, 4.4% hits. AID 504333; also: potency is read from the fitted curve at half-maximal effect; % is scaled to controls: 0 for no effect and ±100 for the full control effect; nearly all actives have a fitted effect of over 60% in size
#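 BAZ2B 50 nM plus b-H3(5-23)K14Ac 50 nM, PBS pH 7.4/0.01% Tween-20, 30 min RT; compound added (max 110 uM), 30 min RT; streptavidin donor/Ni-chelate acceptor beads 10 ug/mL final, 20 min dark; AlphaScreen read.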
# Six1-Eya2 blk = blocks human Six1 binding to Eya2. activity change, % (no concentration beside the values). AlphaScreen GST-Six1/His-Eya2 binding, biochemical; active compounds read low. 360,000 compounds, 0.56% hits. Q15475+O00167. AID 651725; in the data active = activity change below about -65%; inconclusive = mostly about -30% to -63%; also: % is scaled to controls: 0 for no effect and ±100 for the full control effect
# Target sequence (O00167 whole entry, looked up): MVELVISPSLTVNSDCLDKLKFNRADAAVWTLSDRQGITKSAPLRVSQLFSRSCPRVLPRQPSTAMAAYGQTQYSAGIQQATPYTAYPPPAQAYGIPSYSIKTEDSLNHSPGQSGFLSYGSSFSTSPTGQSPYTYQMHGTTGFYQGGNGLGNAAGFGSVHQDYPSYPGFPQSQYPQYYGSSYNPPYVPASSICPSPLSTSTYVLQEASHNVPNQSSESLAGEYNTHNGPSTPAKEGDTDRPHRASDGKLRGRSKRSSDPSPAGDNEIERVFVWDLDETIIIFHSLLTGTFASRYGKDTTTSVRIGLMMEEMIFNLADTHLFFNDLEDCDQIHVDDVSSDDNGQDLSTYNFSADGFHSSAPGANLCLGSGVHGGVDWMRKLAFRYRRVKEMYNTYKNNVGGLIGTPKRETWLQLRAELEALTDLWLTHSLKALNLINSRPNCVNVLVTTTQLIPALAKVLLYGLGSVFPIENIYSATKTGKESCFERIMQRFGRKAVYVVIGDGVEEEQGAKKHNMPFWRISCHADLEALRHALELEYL
# Target sequence (Q15475 whole entry, looked up): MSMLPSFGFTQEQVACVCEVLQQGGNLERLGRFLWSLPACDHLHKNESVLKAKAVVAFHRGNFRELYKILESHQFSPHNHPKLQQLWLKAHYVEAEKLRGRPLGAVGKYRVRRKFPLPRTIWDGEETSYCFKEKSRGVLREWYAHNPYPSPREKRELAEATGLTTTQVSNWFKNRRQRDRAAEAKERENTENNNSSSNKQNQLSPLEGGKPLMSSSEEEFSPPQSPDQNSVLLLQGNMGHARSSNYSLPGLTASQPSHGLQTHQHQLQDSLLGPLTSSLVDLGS
#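 GST-Six1 + His-Eya2 (5X stock: 250/500 nM); Tris pH 8.0, 300 mM NaCl, 0.05% BSA, 0.02% Tween 20; GSH donor/Ni acceptor beads; 1 h 37 °C dark; AlphaScreen readout.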
# JMJD2A Tudor = JMJD2A Tudor domain (human) inhibition. O75164. AID 504339. AlphaScreen JMJD2A-Tudor / H3K4me3 peptide binding. 390,000 compounds, 4.4% hits. Potency, µM (titrated, usually from 114 µM), for inactives: at the top dose activity change, negative = inhibition, hits mostly inhibitors; also: potency is read from the fitted curve at half-maximal effect; % is scaled to controls: 0 for no effect and ±100 for the full control effect; nearly all actives have a fitted effect of over 50% in size
# CtBP-E1A blk = blocks the CtBP interaction with E1A | 340,000 compounds, 0.49% hits | AlphaScreen GST-E1A/His-CtBP binding, 1536-well; active compounds read low | activity change, % (no concentration beside the values); in the data active = activity change below about -65%; inconclusive = mostly about -30% to -63%; also: % is scaled to controls: 0 for no effect and ±100 for the full control effect
#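 Homogeneous bead-based format: GST-tagged E1A captured on glutathione donor beads, His-tagged CtBP on nickel acceptor beads; compounds precede bead addition by 2 h at 37 °C.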
# Numbers without * were called inactive; ? = inconclusive; / = not tested or not shown; [ ] = remark or other dose. The list is not random: actives were taken first. Their share in the collection is about 10%. Unless noted, calls follow the shape of the dose curve; as a rule, active = well fitted inhibition curve with a large enough effect; inconclusive = small, poorly fitted or top-dose-only effect; inactive = no such curve, though single readings can be large or run the other way.
SMILES,G9a block,HP1b chromo inh,BAZ2B inh,Six1-Eya2 blk,JMJD2A Tudor,CtBP-E1A blk
COc1cc(S(=O)(=O)N2CC(=O)Nc3ccccc32)ccc1NC(C)=O,39.8µM*,26.1%,0.6%,2.1,-11.6%,19.3
CCOc1cc(N2CCOCC2)c(OCC)cc1NC(=O)c1cc(-c2ccco2)nc2ccccc12,8.91µM*,?,/,-22.0,50.1µM*,5.7
O=C(CN1CCN(S(=O)(=O)N2CCOCC2)CC1)Nc1ccc(Cl)c(Cl)c1,?,25.7%,2.5%,-5.1,-3.5%,4.1
Cc1ccc(S(=O)(=O)NC(CC(N)=O)C(=O)O)cc1 (stereo not given),15.8µM*,14.2%,4.5%,0.5,?,-2.6
Cc1nc(-c2cn[nH]c2)c2cc(C)oc2n1,-7.5%,53.1%,-3.2%,-18.2,-18.6%,-21.3
O=c1/c(=C/c2ccccc2)sc2nnc(-c3cccs3)n12,/,-0.6%,0.3%,-6.1,-2.5%,-19.8
N#Cc1c(N)sc(=S)c2c1CCCC2,7.08µM*,?,39.8µM*,?,?,?
COc1cccc(N2CCN(c3ccc4nnc(CCC(=O)Nc5ncccc5C)n4n3)CC2)c1,-10.0%,60.1%,-21.6%,-7.1,-15.3%,-8.8
O=C(CSc1cn[nH]n1)Nc1nc2ccccc2s1,39.8µM*,33.7%,-0.6%,5.6,-13.4%,9.6
CCN(Cc1ccccc1)C(=O)Cn1c(=O)n(-c2ccccc2)c(=O)c2c1c1cc(C)ccc1n2C,-2.5%[59 µM],38.6%,?,/,12.4%,/
COc1ccc(N2CC(NC(=O)c3ccco3)CC2=O)cc1 (stereo not given),-4.8%[59 µM],-4.9%,-5.8%,/,-11.0%,/
CCN1CCCC1CNc1ncnc2c1[nH]c1ccc(Cl)cc12 (stereo not given),50.1µM*,15.4%,-0.7%,0.1,-20.5%,-8.8
CC(=O)/C(=N\Nc1ccccc1Cl)Sc1cccc2cccnc12,18.0%[59 µM],-12.5%,1.5%,-89.3*,-25.9%,-92.1*
Cn1cnc([N+](=O)[O-])c1Sc1nc2ccccc2[nH]1,-3.1%,14.5%,24.5%,-1.5,-9.4%,-1.8
CC(NC(=O)c1ccccc1Cl)c1nnc(SCC(=O)Nc2ccc(C(=O)O)cc2)n1C (stereo not given),-2.0%[59 µM],-2.8%,1.4%,3.6,-10.7%,-0.2
CCn1c(COc2ccc(Cl)cc2)nnc1SCc1ccc(C#N)cc1,39.8µM*,61.7%,-1.2%,0.2,-24.0%[11.4 µM],4.6
CCCn1c(N)c(C(=O)CSc2nnc(-c3cccs3)n2C2CC2)c(=O)[nH]c1=O,/,14.9%,/,-13.0,-4.9%,-2.8
Cc1ccc(-n2c(N)c(C(=O)Nc3ccccc3F)sc2=S)cc1C,22.4µM*,?,?,-27.5,?,?
CC(=O)c1ccc(NC(=O)CSc2nnc(-c3ccco3)c(-c3ccco3)n2)cc1,/,31.6µM*,44.7µM*,?,22.4µM*,?
COc1ccccc1CNC(=O)COC(=O)c1ccc(N2CCCC2=O)cc1,?,44.2%,-11.8%,-0.7,-5.1%,/
CCc1nc2c(OCC(=O)C(C)(C)C)cccn2c1N(C)C(=O)c1ccc(C)cc1,/,/,/,7.3,/,1.5
CC(C)c1ccc(CNc2ccc3c(c2)ncn3C)cc1,?,1.3%,39.8µM*,-12.6,?,-2.0
COc1cccc(CCN2CCC(CNS(=O)(=O)c3cc(-c4cc(C)no4)ccc3C)CC2)c1,70.8µM*,-9.2%[57 µM],?,-21.8,-34.9%,/
Cc1ccc(-c2csc(=Nc3ccccc3)n2Cc2ccc3c(c2)OCO3)cc1,11.2µM*,?,8.91µM*,/,56.2µM*,/
Cc1cc(C)c2c(c1)/C(=N/NC(=O)c1ccc(O)cc1)CCC2,9.3%,-4.1%,-9.8%,-4.3,-13.8%,13.2
SMILES,G9a block,HP1b chromo inh,BAZ2B inh,Six1-Eya2 blk,JMJD2A Tudor,CtBP-E1A blk
CN(C(=O)Cn1c(Cl)nc2c1c(=O)n(C)c(=O)n2C)C1CCS(=O)(=O)C1 (stereo not given),56.2µM*,0.2%,-4.9%,6.1,-20.0%,4.2
c1ccc(C(c2cccs2)c2c[nH]c3ccccc23)cc1 (stereo not given),?,15.0%,-30.8%,/,-26.3%,/
COc1ccc(C2/C=C\CN(C(=O)C3CCCCC3)C(C)C(=O)N2Cc2ccc(F)cc2)cc1 (stereo not given),/,16.2%,/,/,-18.6%,/
COc1ccc(NC(=S)N=Nc2c(O)[nH]c3ccccc23)cc1,-34.0%,4.2%,-27.1%,?,-13.3%,/
COc1ccc(-c2nc3cccc(C)n3c2NCc2ccco2)cc1OC,44.7µM*,-15.6%,50.1µM*,-6.8,?,11.4
O=C(CNCC1CCCO1)Nc1ccccc1-n1cccc1 (stereo not given),8.91µM*,4.4%,50.1µM*,-2.2,5.01µM*,-0.4
Cc1ccccc1NC(=O)Nc1ccc2nc(N3CCN(C)CC3)cc(C)c2c1,-8.3%[59 µM],1.2%,10.4%[57.1 µM],/,-15.5%,/
CCC(C)n1c(=O)c2sccc2n2c(CCCC(=O)N3CCN(c4ccccc4)CC3)nnc12 (stereo not given),-25.7%[59 µM],32.4%,-19.1%,/,-1.5%,/
COc1ccc(OC)c(NC(=O)c2ccc3c(c2)c(C)c(C)n3Cc2ccc(F)cc2)c1,?,15.3%,25.1µM*,/,?,/
CN1CC(=O)N(CC(=O)Nc2ccc(N(C)C)cc2)c2ccccc2C1=O,14.1µM*,17.7%,50.1µM*,1.5,-26.6%,2.6
CCOC(=O)[C@]12CCC=C1N(Cc1ccco1)C(=O)[C@H](CC(=O)N1CCN(C(=O)c3ccco3)CC1)C2,/,/,/,-1.0,/,1.1
CCc1ccc2oc(C(=O)N(Cc3ccc(N(C)C)cc3)Cc3ccco3)c(C)c2c1,10µM*,?,8.91µM*,/,17.8µM*,/
Cc1onc(-c2ccccc2Cl)c1C(=O)Nc1sc2c(c1C#N)CCC2,10µM*,?,-31.8%,0.6,?,-11.3
Cc1ccc2nc(SCC(=O)Nc3cc([N+](=O)[O-])ccc3F)[nH]c2c1,25.1µM*,24.0%,?,-14.4,-15.2%,-5.4
COc1ccc(C2C(C(=O)c3cccs3)=C(O)C(=O)N2c2nncs2)cc1 (stereo not given),44.7µM*,-0.2%,?,-8.8,?,2.0
O=C(/C=C/Nc1ccc(F)cc1F)c1cccs1,14.1µM*,21.1%,-0.8%,-1.1,-18.9%,3.9
CC[C@]12c3[nH]c4cc(-c5ccco5)ccc4c3CCN1C(=O)[C@@H](CC(=O)NC(C)(C)C)C[C@@H]2C(=O)N1CCN(C(=O)C2CC2)CC1,/,16.9%,/,-0.1,-20.3%,-3.8
Cc1ccccc1NC(=O)C1Cc2ccccc2CN1C(=O)OCc1ccccc1 (stereo not given),10.4%[59 µM],33.5%,-1.5%,22.0,-10.7%,1.1
CC(C)Oc1ccc(S(=O)(=O)N2CCOCC2)cc1NC(=O)c1cc([N+](=O)[O-])ccc1N1CCOCC1,15.7%[0.501 µM],-7.6%,0.6%,-4.8,-30.4%,4.4
